Compounds without any hit were thinned out: in the full panel of roughly 83,000, 20% have a hit.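 96-well plates, one dose, 48 hours. Percent growth reported; active if below 10.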 Unmarked numbers belong to inactive results. Activity calls are given as the source filed them.
system: UACC-257 melanoma; experiment: NCI-60 one-dose screen, 48 h (100 = growth as untreated, 0 = no growth, -100 = all killed); conditions: 10 µM unless noted

Compound | growth [%]
COc1cc(/C=N/Nc2nc(-c3ccc(F)cc3)c(C#N)c(N3CCOCC3)n2)ccc1O | 102
C=C(C)[C@@H]1CC[C@]2(C(=O)N=C=S)CC[C@]3(C)[C@H](CC[C@@H]4[C@@]5(C)CCC(=O)C(C)(C)[C@@H]5CC[C@]43C)[C@@H]12 | 54.7
CC1(C)[C@@H](O)CC[C@]2(C)[C@H]3CC[C@@H]4[C@H]5[C@H](c6cn(-c7ccccc7)nn6)CC[C@]5(CO)CC[C@@]4(C)[C@]3(C)CC[C@@H]12 | 83.6
COc1cc(/C=C/C(=O)c2ccc(NC(=O)CSc3nnc(-c4cc(OC)c(OC)c(OC)c4)n3-c3ccccc3)cc2)cc(OC)c1OC | 45.8
O=c1c2ccccc2n(CC(O)CN2CCCC2)c2c(Br)cccc12 (centres undefined) | 98.6
COc1cc(-c2cn(-c3ccc(Cl)c(Cl)c3)c(=O)[nH]2)cc(OC)c1OC | 87.4
COC(=O)c1ccc2c(c1)n(Cc1ccc3ccccc3c1)c[n+]2Cc1ccc2ccccc2c1 | 42
O=C1NN(c2ccccc2)C(c2ccc(Cl)cc2)N2CCC[C@H]12 (some centres undefined) | 94.7
Nc1ccccc1NS(=O)(=O)c1ccc(Cl)cc1 | 98.4
CCCCCCN1C(=O)CN=C1Nc1ccc2cc3ccc(NC4=NCC(=O)N4CCCCCC)cc3nc2c1 | 103
Nc1n[nH]c2cccc(C#Cc3cccc(NC(=O)c4cc(N5CCOCC5)cc(C(F)(F)F)c4)c3)c12 | 45.1
Cc1cnc(SCc2ccc(Cl)cc2Cl)nc1Nc1ccc(Cl)c(Cl)c1 | 91.4

system: M14 melanoma; experiment: as above; conditions: 10 µM unless noted

Compound | growth
COc1ccc(/C=C/C(=O)/C=C(/C=C/c2ccc(OC)c(OC)c2)OB(F)F)cc1OC | 11.1%
COc1cc(/C=C/C(=O)/C=C/c2cc3ccc(Cl)cc3[nH]c2=O)ccc1O | 54.1%
CCCCn1c(=O)c(/C=C/C(=O)/C=C/c2cc3ccccc3n(CCCC)c2=O)cc2ccccc21 | -29.9% (active)
COc1ccc(-c2nc(C#N)c(NCC(c3ccco3)N3CCCC3)o2)cc1 (centres undefined) | 12.6%
N#C/C(=C/c1ccc(O)c([N+](=O)[O-])c1)c1nc(-c2ccc([N+](=O)[O-])cc2)cs1 | 41.5%
C=C1C(=O)O[C@H]2[C@H]1CC/C(COC(=O)CCCCC(=O)OC/C1=C/CC[C@@]3(C)O[C@H]3[C@H]3OC(=O)C(=C)[C@@H]3CC1)=C\CC[C@@]1(C)O[C@@H]21 | 47.8%
CCOC(=O)c1c(C(F)(F)F)n([O-])c2ccc(Cl)cc2[n+]1=O | -21.6% (active)
COc1ccc(-c2nc(C#N)c(NCC(c3ccc(Cl)cc3)N3CCCCC3)o2)cc1 (centres undefined) | 92.7%
O=CN1N=C(c2ccc(Cl)cc2)CC1c1cccc(Nc2ccnc3cc(C(F)(F)F)ccc23)c1 (centres undefined) | 74%
O=C(CCCCCCCCC(=O)Nc1cccc(C2=NCCN2)c1)Nc1cccc(C2=NCCN2)c1 | 97.1%
CCOC(=O)C1CCN(S(=O)(=O)/N=C2/NC(=O)NC2=C(Cl)Cl)CC1 | -22.4% (active)
S=c1ssnc1-c1cc2ccccc2o1 | 52.4%
NS(=O)(=O)c1ccc(C2C3=C(CCCC3=O)OC3=C2C(=O)c2ccccc2C3=O)cc1 (centres undefined) | -95% (active)
C=C1C(=O)O[C@H]2[C@H]1CCC(/C=N/c1ncc(Br)cc1N)=C\CC[C@@]1(C)O[C@@H]21 | -12.4% (active)
C#Cc1ccccc1NC(=O)c1sc2nc3c(cc2c1N)CCCCC3 | 93.9%
NS(=O)(=O)c1ccc(-n2nc(-c3ccccc3)ccc2=O)cc1 | 118%
COc1ccc(-c2nnc(N3CCN(C(=O)CN4CCN(c5ccc(OC)cc5)CC4)CC3)nc2-c2ccc(OC)cc2)cc1 | -17.3% (active)
N#Cc1ccc(Oc2ccc3ccc(=O)oc3c2)cc1 | 92%
CC1CCCN(CCCCCOc2ccc3oc4ccccc4c(=O)c3c2)C1 (centres undefined) | 5.02% (active)
CS(=O)(=O)O[C@@H]1C(=O)N(c2cc3c4ccccc4ccc3c3ccccc23)[C@H]1c1ccc(F)cn1 | 30.2%
C=C1C(=O)O[C@H]2[C@H]1CC/C(C=Nc1c(N)cc(F)cc1Br)=C\CC[C@@]1(C)O[C@@H]21 | 66.2%
Cc1ccc(SC2c3ccc(C)cc3Oc3nc(N)c(C#N)c(N)c32)cc1 (centres undefined) | 94.9%

Reference: PubChem BioAssay (NCI)
